# Reference: PubChem BioAssay AID720650 (Broad Institute, 2013)
# The source made the active and inactive calls. No rule for the calls is given here.
# Assay: C difficile toxins, biochemical counterscreen, UDPG substrate absence, confirmatory dose response (AID 720650)
# Conditions: series mostly up to 19.5 µM
row,SMILES,AC50
1,C[C@@H]1CN([C@H](C)CO)S(=O)(=O)c2ccc(-c3ccncc3)cc2O[C@@H]1CN(C)Cc1ccc(Oc2ccccc2)cc1,inactive
2,Cc1nn(CCOc2ccccc2)c(=O)n1-c1ccc(Cl)cc1,inactive
3,Cc1ccccc1NS(=O)(=O)c1ccc(OCC(=O)N2CCCCC2)cc1,inactive
4,CNC(=O)C1CCN(S(=O)(=O)c2c(C)noc2/C=C/c2cccc(OC)c2)CC1,inactive
5,Cc1ccc(-c2csc(NC(=O)/C=C/c3ccco3)c2C(=O)O)cc1,inactive
6,COc1ccc(C2=NS(=O)(=O)N(C)C(C(=O)NCc3ccccc3)=C2)cc1OC,inactive
7,COc1ccc(NC(=O)CSc2nccn2C)cc1S(N)(=O)=O,inactive
8,CCOC(=O)Nc1ccc(OC(=O)Oc2ccc(NC(=O)OCC)cc2)cc1,> 39 µM (inactive)
9,O=C(C[C@@H]1CC[C@H]2[C@@H](COC[C@H](O)CN2C(=O)c2ccccn2)O1)NC1CCC1,inactive
10,Oc1ccc(-c2nccs2)cc1,10.2 µM (active)
11,Fc1cccc(NC(=S)NNc2c3ccccc3nc3ccccc23)c1,inactive
12,C/C(=N\Nc1ccc([N+](=O)[O-])cc1)c1cccc(N)c1,1.42 µM (active)
13,CCCNC(=O)C[C@H]1CC[C@@H]2[C@@H](COc3ccc(NC(=O)c4ccc(Cl)cc4)cc3C(=O)N2C)O1,> 39 µM (inactive)
14,COc1ccc(CNC(=O)C2=CC(c3ccc(OC)c(OC)c3)=NS(=O)(=O)N2C)cc1,> 39 µM (inactive)
15,O=C(C[C@@H]1CC[C@@H]2[C@H](COC[C@H](O)CN2C(=O)c2ccccn2)O1)NC1CCC1,inactive
16,O=S(=O)(c1ccccc1)N1CCN(Cc2nnc(-c3ccccc3)o2)CC1,inactive
17,O=C(O)c1cccnc1SCc1ccccc1Cl,inactive
18,CNC(=O)C[C@@H]1CC[C@H]2[C@H](COc3ccc(NS(=O)(=O)c4ccccc4C)cc3C(=O)N2C)O1,inactive
19,O=C(C[C@@H]1C[C@H]2c3cc(NC(=O)Nc4ccccc4)ccc3O[C@H]2[C@H](CO)O1)NCc1ccccc1,inactive

row,SMILES,AC50
1,Cc1cc(C)c(NS(=O)(=O)c2cccc3cccnc23)c(C)c1,inactive
2,O=C(O)C1C(=O)NCC1c1ccccc1 (stereo not drawn),inactive
3,O=C(COc1cccc(C(F)(F)F)c1)N1CCN(c2ccc(O)cc2)CC1,inactive
4,COc1ccc(OCc2cc(-c3ccc(Cl)cc3)no2)cc1,inactive
5,CN(C)CCCNC(=O)C[C@H]1CC[C@@H]2[C@@H](COc3ccc(NC(=O)c4ccc5c(c4)OCO5)cc3C(=O)N2C)O1,inactive
6,CCOc1ccccc1/C=C/c1onc(C)c1S(=O)(=O)N1CCC(C(=O)NC(C)C)CC1,inactive
7,CCCc1[nH]c(=O)c(C#N)c2c1CCCC2,inactive
8,O=[N+]([O-])c1ccc(/C=C/c2ccc3ccccc3n2)cc1,inactive
9,CC1(C)CC(=O)C(C=Nc2ccc(O)cc2)=C(O)C1,5.68 µM (active)
10,CCCNC(=O)C1CCN(S(=O)(=O)c2c(C)noc2/C=C\c2ccc(OC)cc2)CC1,inactive
11,O=c1c2ccccc2oc2ccc(NCCCN3CCOCC3)cc12,inactive
12,COc1cc(/C=C/C(=O)OCC(=O)NC(=O)NC(C)C)ccc1O,inactive
13,CN(C)c1ccc(C(=S)N2CCN(C(=S)Nc3ccc(Cl)cc3)CC2)cc1,inactive
14,COc1cc(C=C2CN(C)C(=O)C2=O)ccc1O,inactive
15,COc1ccc(Cl)cc1NC(=S)NC1CCCC1,inactive
16,O=C(COc1ccccc1)Nc1ccc(S(=O)(=O)Nc2ncccn2)cc1,inactive
17,Cc1cc(C)c(C)c(S(=O)(=O)N2CCCCC2C(=O)O)c1C (stereo not drawn),> 39 µM (inactive)
18,CCN(CC)CCCCN1c2ccccc2Sc2ccccc21,7.03 µM (active)
19,CCCCCCCN1C(N(C)C)=NC[C@@H]1Cc1ccccc1,inactive
